# Screens: PubChem, several laboratories
# This is a sample that favours compounds with a hit; in the whole collection about 2.2% have one here.
# aSyn UTR inh – MLPCN primary screen, SNCA 5' untranslated region; alpha-synuclein 5'UTR reporter, inhibitor activity; inhibition, % (tested at 7.5 µM); hit rate 0.82% among 300,000; AID 1813; in the data active = inhibition above about 60%; inconclusive = no clear call, values can overlap the other calls;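 also: H4 neuroglioblastoma cells stably carrying SNCA 5'UTR luciferase fusion; 0% = DMSO wells and 100% = positive control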
# IEC-6 tox-1 – counter-screen for KLF5 inhibitors: cytotoxicity in IEC-6 cells; AID 1825; hit rate 0.78% among 290,000; IEC-6 cytotoxicity, luminescence viability; inhibition, % at 5 µM;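 also: 0% = plate median of test compound wells and 100% = cytotoxic reference compound wells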
# APP transl inh – APP translation inhibition | SH-SY5Y APP 5'UTR-luciferase reporter, luminescence | inhibition, % at 2 µM | AID 1285 | hit rate 0.82% among 190,000;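 active = inhibition above a set limit, derived from the sample mean plus 3 SD, cut at about 45% in these data; inconclusive = one replicate passes the limit while the other fails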
# BaF3 parental – parental Ba/F3 viability inhibition as JAK2V617F counter-screen; CellTiter-Glo ATP luminescence; inhibition, % at 5.6 µM; hit rate 1.1% among 220,000; AID 1486;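 active = inhibition above a per-campaign cutoff, the mean inhibition of all tested compounds plus 3 SD, cut at about 27% in these data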;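 also: 0% = DMSO wells and 100% = JAK Inhibitor I control wells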
# KLF5 inhibitor – suppresses KLF5 promoter-driven expression; DLD-1 KLF5 promoter-luciferase reporter, luminescence; inhibition, % at 5 µM; hit rate 0.23% among 290,000; AID 1700;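 active = inhibition above a per-plate limit of that plate's mean compound inhibition plus 3 SD, cut at about 60% in these data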;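 also: 0% = DMSO wells and 100% = LY294002 at 200 µM; higher means less KLF5 promoter-driven luciferase light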
# Ba/F3 V617F tox – lowers viability of Ba/F3 cells expressing EpoR and JAK2V617F; ATP luminescence; inhibition, % at 5.6 µM; hit rate 1.1% among 220,000; AID 1446;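 active = inhibition above the campaign mean plus 3 SD over all tested compounds, cut at about 24% in these data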;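 also: cytokine-independent growth of Ba/F3 cells driven by EpoR plus mutant JAK2; 0% = DMSO-treated cells and 100% = JAK inhibitor I control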
# BaF3 tox 2 – reduces parental Ba/F3 viability, JAK2V617F counter-screen; shares compounds with Ba/F3 V617F tox; CellTiter-Glo luminescence; cells kept alive by added IL-3; inhibition, % at 5.6 µM; hit rate 31% among 580; AID 1520;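 active = cell growth inhibition above the hit limit set in the earlier mutant JAK2 cell screen, cut at about 27% in these data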;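 also: plate controls were DMSO-treated cells for no effect and JAK Inhibitor I control wells for full effect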
# JAK2V617F conf – confirmation: loss of viability in JAK2V617F-dependent Ba/F3 cells; AID 1521; shares compounds with Ba/F3 V617F tox; inhibition, % at 5.6 µM; Ba/F3 EpoR-JAK2V617F viability, CellTiter-Glo luminescence; hit rate 66% among 580;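 active = mean inhibition above the hit cutoff derived in the earlier primary screen, cut at about 25% in these data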;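 also: 0% = DMSO-treated cells and 100% = JAK inhibitor I control wells; higher means lower luminescence from reduced cell ATP and viability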
# KLF5 confirm – confirmation of KLF5 inhibitors | inhibition, % at 4 µM | hit rate 79% among 610 | DLD-1 KLF5 promoter firefly luciferase reporter, luminescence | shares compounds with KLF5 inhibitor;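 active = inhibition above a set limit taken from the earlier primary screen, cut at about 63% in these data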;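 also: 0% = DMSO wells and 100% = LY294002 at 200 µM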
# IEC-6 tox-2 – counter-screen for KLF5 inhibitors: cytotoxicity in rat IEC-6 cells | shares compounds with KLF5 inhibitor | AID 1905 | IEC-6 rat intestinal cells, viability luminescence | inhibition, % at 4 µM | hit rate 56% among 610; in the data active = inhibition above about 23%;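 also: cells exposed to compounds for 48 hours before viability read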
# IEC-6 cytotox cf – IEC-6 cytotoxicity, confirmation assay. shares compounds with IEC-6 tox-1. IEC-6 rat intestinal epithelial viability, luminescence. inhibition, % at 5 µM. hit rate 63% among 1,900. AID 1907;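 also: 0% = vehicle and 100% = reference cytotoxic drug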
# Starred values were filed as active, the others as inactive; u = inconclusive; x = not tested or not shown. Rule as the data show it, unless noted: active = inhibition above about 22%; inactive = the rest.
SMILES,aSyn UTR inh,IEC-6 tox-1,APP transl inh,BaF3 parental,KLF5 inhibitor,Ba/F3 V617F tox,BaF3 tox 2,JAK2V617F conf,others
Cn1c(=O)oc2cc(S(=O)(=O)N3CCc4ccccc43)ccc21,16,2,x,3,21,3,x,x,
O=C1C2CCCN2C(c2ccc(F)cc2)N1c1ccc(Cl)cc1 (stereo not given),25,4,-14,18,-37,42*,3,18,
CCOC(=O)C1CCCCN1Cc1ccc(-c2ccccc2)cc1 (stereo not given),-28,0,x,x,-36,x,x,x,
CCN(CC)C(=O)C1=C(C)NC(=O)NC1c1c(F)cccc1Cl (stereo not given),17,-4,6,0,-21,29*,-6,1,
Cc1ccc2nc(Cl)nc(-c3ccccc3)c2c1,15,2,-28,10,11,1,x,x,
NC(=O)c1c(-c2ccc(Cl)cc2Cl)csc1NC(=O)Cc1ccccc1,6,4,-13,12,-15,38*,40*,65*,
C/C(CC(=O)Nc1ccc2c(c1)OCCO2)=N\NC(=O)c1ccccc1Cl,-34,0,x,x,-37,x,x,x,
CCCCCN1C=CC(=C2C(=O)c3ccccc3C2=O)C=C1,113*,19,54*,24,95*,24*,34*,45*,KLF5 confirm=97*;IEC-6 tox-2=12
COc1ccc(OC)c(/C=N\NC(=O)c2ccc(-c3ccccc3)cc2)c1,x,5,x,x,-18,x,x,x,
O=C(Nc1ccc(-c2nc3ccccc3[nH]2)cc1)c1ccc2c(c1)OCO2,-102,0,-45,10,-133,-2,x,x,
N=c1c2c3c(sc2ncn1Cc1ccco1)CCCCC3,-25,4,5,1,-12,25*,-5,8,
Cc1ccc(NC(=O)N2CCc3ccccc32)cc1,-18,5,-170,3,-49,-3,x,x,
Nc1ccccc1NC1=CC(=O)CC(c2ccccc2)C1 (stereo not given),-4,31*,-22,22,14,23*,-2,-4,IEC-6 cytotox cf=2
CCc1ccccc1NC(=S)N(Cc1cccc(C)c1)c1cccnc1,9,1,-27,2,-22,3,x,x,
CC(=O)Nc1ccc(N/C(=N\S(=O)(=O)c2ccccc2)c2ccccc2)cc1,3,0,x,x,-37,x,x,x,
O/N=C/c1cccc[n+]1CCCCCC[n+]1ccccc1/C=N/O,-1,-3,x,x,-16,x,x,x,
CCCNC(=O)c1nnsc1S(=O)(=O)c1ccc(Cl)cc1,x,26*,95*,23,-6,94*,96*,98*,IEC-6 cytotox cf=22*
CCOc1ccc(S(=O)(=O)NCc2ccncc2)cc1NC(=O)c1ccccc1F,-4,3,x,x,-16,x,x,x,
O=C(NCCN1CCCCC1)c1ccc(F)cc1Cl,-5,-3,x,x,-34,x,x,x,
CS(=O)(=O)Oc1ccc(Br)cc1/C=C1/N=C(c2ccco2)OC1=O,1,2,-2,6,-6,3,x,x,
Cn1cnc([N+](=O)[O-])c1S(=O)(=O)c1ccc(Cl)cc1,18,11,11,-2,-1,26*,1,69*,
COc1ccc(-c2cc(C(=O)N/N=C/c3ccc(OC)c(COCC(F)(F)C(F)F)c3)c3ccccc3n2)c(OC)c1,32,4,4,4,-19,49*,-2,6,
O=C1N/C(=C\c2nc3ccccc3s2)c2ccccc21,39,13,x,-1,-80,-1,x,x,
CN(C)S(=O)(=O)c1cccc(NC(=S)N/N=C/c2cc(Br)ccc2O)c1,69*,-2,x,26,64*,59*,95*,84*,KLF5 confirm=77*;IEC-6 tox-2=23*
O=C1C=C(Nc2ccc(O)cc2)C(=O)c2ccccc21,67*,25*,x,3,-128,49*,23,76*,IEC-6 cytotox cf=7
SMILES,aSyn UTR inh,IEC-6 tox-1,APP transl inh,BaF3 parental,KLF5 inhibitor,Ba/F3 V617F tox,BaF3 tox 2,JAK2V617F conf,others
C(=N\Nc1nc2ccccc2[nH]1)/c1ccccn1,112*,9,-72,26,86*,31*,24,36*,KLF5 confirm=70*;IEC-6 tox-2=46*
COc1cc(/C=C2\SC(=S)N(CC(=O)NC(C)(C)C)C2=O)cc(OC)c1OC,-17,5,4,5,-12,102*,-7,9,
CN(C)C(CNc1ncnc2sc3c(c12)CCCC3)c1ccco1 (stereo not given),-22,-1,-7,1,8,4,x,x,
N=c1c2c(-c3ccccc3)c(-c3ccccc3)n(Cc3ccccc3)c2ncn1CCO,u,2,78*,4,76*,27*,1,23,KLF5 confirm=57;IEC-6 tox-2=22*
CCn1c(SCC(=O)Nc2ccccc2-c2ccccc2)nnc1-c1ccoc1C,2,-2,1,1,-13,52*,-2,5,
Cc1ccc(C(=O)NCC(=O)Nc2ncccc2C)s1,15,x,x,x,x,x,x,x,
Nc1nnnn1/N=C/C(Br)=C/c1ccccc1,-251,101*,91*,-2,10,74*,105*,100*,IEC-6 cytotox cf=54*
CC(=O)Nc1sc(NC(=O)c2ccc(Cl)cc2)nc1-c1cccs1,-73,3,-9,5,-6,2,x,x,
COC(=O)CCS(=O)(=O)c1nc(-c2ccccc2)cc(C(F)(F)F)n1,-73,4,21,7,-23,3,x,x,
COc1ccc(CS(=O)(=O)/C(Cl)=C(/Cl)C(=O)Nc2ccc(OC)nc2)cc1,-24,88*,84*,5,45,32*,99*,99*,IEC-6 cytotox cf=29*
Cc1c(C(=O)NCC2CCCO2)oc2ccc(Br)cc12 (stereo not given),-82,x,x,x,x,x,x,x,
O=C(N/N=C/c1c(O)ccc2ccccc12)c1ccc[n+](CCO)c1,-4,0,0,-2,-14,1,x,x,
COc1ccc(CCNC(=O)CSc2nncs2)cc1,13,0,-1,7,-14,-2,x,x,
CCOc1ccc(N2C(=O)CC(Sc3nnnn3-c3ccccc3)C2=O)cc1 (stereo not given),22,2,38,2,-17,33*,-6,7,
CCOc1ccc(C(O)(CCC(C)C)C(CN2CCOCC2)c2ccccc2)cc1 (stereo not given),21,-3,x,x,-16,x,x,x,
